Test [1] has as its target human Peroxisome Proliferator-activated Receptor delta (PPARd), PPARD (gene 5467) (UniProt Q03181). The test is described as follows: ATG_PPARd_TRANS: Attagene TRANS-FACTORIAL HepG2 Assay for human Peroxisome Proliferator-activated Receptor delta (PPARd) (AID 2283002). In outline: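 HepG2 cells transiently transfected with multiplexed GAL4-UAS reporter units and exogenous chimeric NR-Gal4 proteins; 24 h compound exposure. Reporter mRNA measured by RT-PCR, 6-FAM labelling, HpaI digestion and capillary electrophoresis; gain of signal versus DMSO.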

Read-out in test [2]: Intercellular Adhesion Molecule 1 (ICAM1), ICAM1 (gene 3383)
The test is described as follows: BSK_3C_ICAM1: BioMAP Diversity Plus: 3C Assay for Intercellular Adhesion Molecule 1 (ICAM1) Biomarker Activity (AID 2283003; active means hit-call score of the fitted dose curve at least 0.9, where 1 is the maximum; inactive means score below 0.9). To be noted: primary human endothelial cells (HUVEC); actives raise or lower the signal. The procedure, abridged:
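HUVEC primary cells stimulated under 3C conditions; ICAM1 measured by ELISA 24 h after compound dosing. Curves fitted bidirectionally against the DMSO baseline. Overt cytotoxicity checked by SRB staining of parallel cultures.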

Test [3] in a line: BSK_3C_Proliferation: Cell Proliferation Assessment in the BioMAP Diversity Plus: 3C Assay (AID 2283006; active means hit-call score of the fitted dose curve at least 0.9, where 1 is the maximum; inactive means score below 0.9;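 on AC50: potency may reflect either rise or fall in cell number versus DMSO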). The settings on record: primary human endothelial cells (HUVEC). In outline: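 Subconfluent HUVEC (3C system) cultured with chemical; relative cell number read at 48 h by sulforhodamine B total-protein staining (0.1% SRB after 10% TCA fixation, 560 nm). Bidirectional fit relative to DMSO.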

Test [4] concerns the target Nuclear receptor subfamily 1 group I member 2 (Homo sapiens) (UniProt O75469). Kind of test: ATG_PXR_TRANS: Attagene TRANS-FACTORIAL HepG2 Assay for human Pregnane X Receptor (PXR) (AID 2283008). In outline:
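HepG2 cells transiently transfected with multiple reporter units, here a PXR-GAL4 chimera driving a GAL4-UAS reporter; 24 h compound exposure. Reporter mRNA measured by RT-PCR, FAM labelling and capillary electrophoresis; gain of signal fitted against DMSO baseline.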

For test [5], the target named is human RAR-related Orphan Receptor beta (RORb), RORB (gene 6096) (UniProt Q92753). The test is described as follows: ATG_RORb_TRANS: Attagene TRANS-FACTORIAL HepG2 Assay for human RAR-related Orphan Receptor beta (RORb) (AID 2283010). The procedure, abridged: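 HepG2 cells transiently transfected with GAL4-UAS reporter units expressing chimeric NR-Gal4 protein; reporter mRNA measured 24 h after dosing by RT-PCR, 6-FAM labelling and capillary electrophoresis. Gain-of-signal fitted relative to DMSO baseline.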

The target of test [6] is human RAR-related Orphan Receptor gamma (RORg), RORC (gene 6097) (UniProt P51449). The test is described as follows: ATG_RORg_TRANS: Attagene TRANS-FACTORIAL HepG2 Assay for human RAR-related Orphan Receptor gamma (RORg) (AID 2283011). In outline: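 Chimeric RORg-Gal4 transactivation in transfected HepG2; 24 h exposure; RT-PCR/capillary electrophoresis readout of reporter mRNA, DMSO baseline.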

For test [7], the target named is human Retinoic Acid Receptor beta (RARb), RARB (gene 5915) (UniProt P10826). Kind of test: ATG_RARb_TRANS: Attagene TRANS-FACTORIAL HepG2 Assay for human Retinoic Acid Receptor beta (AID 2283004). In outline: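 Fluorescent capillary-electrophoresis detection of GAL4-UAS reporter mRNA defines the endpoint, with induction over DMSO-treated wells scored as activity. Transiently transfected human hepatoma HepG2 cells expressing exogenous NR–Gal4 proteins are exposed to test chemicals for 24 h.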

Test [8] has as its target Retinoic acid receptor alpha (Homo sapiens) (UniProt P10276). Kind of test: ATG_RARa_TRANS: Attagene TRANS-FACTORIAL HepG2 Assay for human Retinoic Acid Receptor alpha (RARa) (AID 2283005).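 On AC50: potency for increased reporter signal meaning RARa activation over DMSO.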 The procedure, abridged:
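HepG2 cells transiently transfected with multiple reporter units expressing chimeric RARα-GAL4 fusion, with GAL4-UAS-driven reporters. After 24 h compound exposure, reporter mRNA induction quantified by RT-PCR and capillary electrophoresis with fluorescent labeling; gain-of-signal fitted relative to DMSO control.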

For test [9], the target named is Peroxisome proliferator-activated receptor gamma (Homo sapiens) (UniProt P37231). Kind of test: ATG_PPARg_TRANS: Attagene TRANS-FACTORIAL HepG2 Assay for human Peroxisome Proliferator-activated Receptor-gamma (PPARg) (AID 2283007). In outline: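 Twenty-four hours after chemical dosing of transiently transfected HepG2 cells, isolated RNA was converted to cDNA, reporter sequences amplified and 6-FAM-labelled, then HpaI-digested and analysed by capillary electrophoresis. Signal increase against DMSO was fitted.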

Test [10] has as its target human Retinoic Acid Receptor gamma (RARg), RARG (gene 5916) (UniProt P13631). Kind of test: ATG_RARg_TRANS: Attagene TRANS-FACTORIAL HepG2 Assay for human Retinoic Acid Receptor gamma (RARg) (AID 2283009).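 On AC50: AC50 is for reporter induction above DMSO meaning RARg activation.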 The procedure, abridged: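 HepG2 transiently transfected with GAL4-UAS reporter units and chimeric NR-Gal4 constructs; 24 h compound exposure. Reporter mRNA quantified by RT-PCR, FAM labeling, HpaI digestion and capillary electrophoresis; gain-of-signal versus DMSO.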

Molecules are shown by their SMILES. Where “and” joins values, the source holds several entries; their conditions need not be identical. Identical values can stand only once. Results filed as inconclusive are left out. Some structures have more than one record in an assay (separate samples or runs), and their calls can disagree. Calls of active or inactive are those of the source. How the source made its calls, unless noted: active means hit-call score of the fitted dose curve at least 0.9, where 1 is the maximum; inconclusive means response in the unintended direction; inactive means score below 0.9.

Sequence of human RAR-related Orphan Receptor gamma (RORg), RORC (gene 6097) (P51449 whole entry, looked up, the tested form may be a part): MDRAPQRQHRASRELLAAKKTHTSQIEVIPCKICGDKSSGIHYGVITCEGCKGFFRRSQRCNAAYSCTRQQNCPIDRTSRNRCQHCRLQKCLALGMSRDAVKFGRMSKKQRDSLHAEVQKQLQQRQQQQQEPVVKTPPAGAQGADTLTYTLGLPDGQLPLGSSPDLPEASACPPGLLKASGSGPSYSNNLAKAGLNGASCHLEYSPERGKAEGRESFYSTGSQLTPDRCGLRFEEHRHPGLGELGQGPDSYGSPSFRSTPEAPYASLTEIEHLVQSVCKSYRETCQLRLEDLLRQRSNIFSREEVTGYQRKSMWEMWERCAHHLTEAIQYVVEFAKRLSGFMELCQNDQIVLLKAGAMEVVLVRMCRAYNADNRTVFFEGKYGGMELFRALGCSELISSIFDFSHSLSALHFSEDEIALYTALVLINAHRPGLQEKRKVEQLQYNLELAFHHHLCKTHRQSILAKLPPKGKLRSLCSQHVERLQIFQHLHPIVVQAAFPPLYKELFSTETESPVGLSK
Sequence of human RAR-related Orphan Receptor beta (RORb), RORB (gene 6096) (Q92753 whole entry, looked up, the tested form may be a part): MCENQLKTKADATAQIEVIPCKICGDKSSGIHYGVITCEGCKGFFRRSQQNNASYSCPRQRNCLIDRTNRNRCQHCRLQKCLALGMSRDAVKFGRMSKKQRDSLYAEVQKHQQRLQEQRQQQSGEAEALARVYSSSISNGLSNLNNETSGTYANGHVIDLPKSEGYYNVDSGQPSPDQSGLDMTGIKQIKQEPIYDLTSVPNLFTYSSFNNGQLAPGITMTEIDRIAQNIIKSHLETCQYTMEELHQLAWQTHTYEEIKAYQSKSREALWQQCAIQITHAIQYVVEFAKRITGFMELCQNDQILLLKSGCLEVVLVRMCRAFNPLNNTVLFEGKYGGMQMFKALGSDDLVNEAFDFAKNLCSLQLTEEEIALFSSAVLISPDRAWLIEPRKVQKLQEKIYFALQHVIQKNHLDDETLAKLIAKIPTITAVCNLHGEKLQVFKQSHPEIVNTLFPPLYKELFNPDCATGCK
Sequence of human Peroxisome Proliferator-activated Receptor delta (PPARd), PPARD (gene 5467) (Q03181 whole entry, looked up, the tested form may be a part): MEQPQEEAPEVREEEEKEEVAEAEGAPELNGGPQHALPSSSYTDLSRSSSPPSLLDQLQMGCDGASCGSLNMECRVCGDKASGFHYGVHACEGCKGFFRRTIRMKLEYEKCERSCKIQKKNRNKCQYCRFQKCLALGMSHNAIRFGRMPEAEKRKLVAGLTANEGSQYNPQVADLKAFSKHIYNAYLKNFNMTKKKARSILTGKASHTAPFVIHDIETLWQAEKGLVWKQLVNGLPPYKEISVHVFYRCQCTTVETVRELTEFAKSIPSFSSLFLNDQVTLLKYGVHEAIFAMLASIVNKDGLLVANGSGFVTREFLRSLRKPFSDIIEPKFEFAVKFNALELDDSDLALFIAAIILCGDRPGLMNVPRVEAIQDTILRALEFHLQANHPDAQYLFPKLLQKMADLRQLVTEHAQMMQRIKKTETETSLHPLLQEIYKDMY
Sequence of human Retinoic Acid Receptor beta (RARb), RARB (gene 5915) (P10826 whole entry, looked up, the tested form may be a part): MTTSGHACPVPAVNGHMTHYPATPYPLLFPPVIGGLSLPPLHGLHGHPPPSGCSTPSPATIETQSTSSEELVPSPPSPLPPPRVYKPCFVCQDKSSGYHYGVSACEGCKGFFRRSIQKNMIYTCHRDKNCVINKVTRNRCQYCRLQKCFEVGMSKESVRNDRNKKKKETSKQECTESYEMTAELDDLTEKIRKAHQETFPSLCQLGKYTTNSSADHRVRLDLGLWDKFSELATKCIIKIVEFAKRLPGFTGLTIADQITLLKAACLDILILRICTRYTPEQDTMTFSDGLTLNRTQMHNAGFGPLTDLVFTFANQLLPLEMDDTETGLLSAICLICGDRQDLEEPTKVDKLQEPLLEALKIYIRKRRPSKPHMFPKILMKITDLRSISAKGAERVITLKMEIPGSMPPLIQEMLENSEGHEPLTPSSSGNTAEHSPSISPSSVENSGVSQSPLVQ
Sequence of Nuclear receptor subfamily 1 group I member 2 (Homo sapiens) (O75469 whole entry, looked up, the tested form may be a part): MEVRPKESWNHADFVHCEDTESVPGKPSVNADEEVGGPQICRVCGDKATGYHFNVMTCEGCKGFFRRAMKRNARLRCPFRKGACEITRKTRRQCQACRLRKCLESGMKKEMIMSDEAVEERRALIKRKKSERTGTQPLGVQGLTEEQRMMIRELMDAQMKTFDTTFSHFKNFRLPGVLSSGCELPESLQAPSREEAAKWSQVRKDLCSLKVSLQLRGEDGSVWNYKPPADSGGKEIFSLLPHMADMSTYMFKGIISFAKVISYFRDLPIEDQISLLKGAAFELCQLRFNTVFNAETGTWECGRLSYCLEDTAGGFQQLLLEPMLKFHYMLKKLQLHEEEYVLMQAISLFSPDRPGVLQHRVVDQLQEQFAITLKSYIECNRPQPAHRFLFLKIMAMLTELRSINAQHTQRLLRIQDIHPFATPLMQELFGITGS
Sequence of human Retinoic Acid Receptor gamma (RARg), RARG (gene 5916) (P13631 whole entry, looked up, the tested form may be a part): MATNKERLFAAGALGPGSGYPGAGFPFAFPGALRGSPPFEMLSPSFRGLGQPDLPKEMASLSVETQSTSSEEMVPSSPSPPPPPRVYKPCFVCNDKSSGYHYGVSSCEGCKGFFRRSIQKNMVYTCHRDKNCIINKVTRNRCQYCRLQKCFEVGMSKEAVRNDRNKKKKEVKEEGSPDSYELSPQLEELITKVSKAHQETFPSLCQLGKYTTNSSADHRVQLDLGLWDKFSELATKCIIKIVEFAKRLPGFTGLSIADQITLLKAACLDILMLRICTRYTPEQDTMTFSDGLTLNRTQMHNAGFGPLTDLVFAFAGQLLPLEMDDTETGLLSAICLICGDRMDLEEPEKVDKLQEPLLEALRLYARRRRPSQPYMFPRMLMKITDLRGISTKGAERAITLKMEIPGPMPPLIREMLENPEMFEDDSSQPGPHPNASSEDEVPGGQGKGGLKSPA
Sequence of Peroxisome proliferator-activated receptor gamma (Homo sapiens) (P37231 whole entry, looked up): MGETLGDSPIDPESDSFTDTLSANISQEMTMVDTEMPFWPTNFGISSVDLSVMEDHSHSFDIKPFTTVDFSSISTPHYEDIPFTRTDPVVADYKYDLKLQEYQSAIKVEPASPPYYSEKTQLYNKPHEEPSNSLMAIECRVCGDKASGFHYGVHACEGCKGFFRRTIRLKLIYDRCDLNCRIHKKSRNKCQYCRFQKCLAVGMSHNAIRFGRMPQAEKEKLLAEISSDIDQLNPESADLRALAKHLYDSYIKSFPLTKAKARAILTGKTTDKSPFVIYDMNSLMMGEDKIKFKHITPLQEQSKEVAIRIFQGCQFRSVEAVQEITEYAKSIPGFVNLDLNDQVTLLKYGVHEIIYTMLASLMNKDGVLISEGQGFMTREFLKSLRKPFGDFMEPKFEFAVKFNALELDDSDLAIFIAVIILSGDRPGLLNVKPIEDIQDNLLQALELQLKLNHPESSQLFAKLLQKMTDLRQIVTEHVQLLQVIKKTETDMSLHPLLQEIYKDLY
Sequence of Retinoic acid receptor alpha (Homo sapiens) (P10276 whole entry, looked up, the tested form may be a part): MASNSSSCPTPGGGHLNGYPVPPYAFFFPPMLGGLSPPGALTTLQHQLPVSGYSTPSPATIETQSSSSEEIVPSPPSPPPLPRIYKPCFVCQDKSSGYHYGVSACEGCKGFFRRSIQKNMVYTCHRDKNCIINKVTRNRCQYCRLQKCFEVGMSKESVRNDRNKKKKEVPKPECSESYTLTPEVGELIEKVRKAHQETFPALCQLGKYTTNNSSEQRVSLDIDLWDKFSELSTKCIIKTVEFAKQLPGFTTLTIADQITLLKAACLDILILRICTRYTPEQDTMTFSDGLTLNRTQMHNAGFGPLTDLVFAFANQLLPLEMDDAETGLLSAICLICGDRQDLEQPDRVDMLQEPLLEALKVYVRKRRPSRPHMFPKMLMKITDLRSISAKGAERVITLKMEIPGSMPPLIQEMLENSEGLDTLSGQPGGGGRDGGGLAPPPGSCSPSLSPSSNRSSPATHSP

Consider `OCCC(F)(F)C(F)(F)C(F)(F)C(F)(F)C(F)(F)C(F)(F)C(F)(F)C(F)(F)F`, for which the compound was classed as inactive in [1], in [2], in test [4], in test [5] and in [6]. In addition, the AC50 was 40.5 µM (active) and 15.1 µM (active) in test [2]; 12.7 µM (active) and 17.4 µM (active) and 19.9 µM (active) in test [3].
Turning to `CCC(=C(c1ccc(O)cc1)c1ccc(OCCN(C)C)cc1)c1ccccc1`, the result in test [1], in [7], in test [8], in test [9] and in [10] was inactive. Moreover, the AC50 was 12.6 µM (active) in test [2]; 10.9 µM (active) and 9.84 µM (active) and 11.1 µM (active) in test [9]; 3.28 µM (active) [middle of 4 runs] in test [4].
As for `CCCCC(CC)COC(=O)CCCCC(=O)OCC(CC)CCCC` (stereo not drawn), the result in test [2], in [7], in test [8], in test [3], in test [9] and in [4] was inactive. Moreover, the compound was classed as inactive in test [10] and in test [5].
On to `NCC(F)(F)C(F)(F)C(F)(F)C(F)(F)C(F)(F)C(F)(F)C(F)(F)F`, for which the compound was classed as inactive in test [1], in test [2], in test [8], in test [3], in test [9] and in test [4]. The compound was classed as inactive in test [10].
With `Cc1ccc(S(=O)(=O)O)c(C)c1`, the call in [1], in test [9], in test [4], in [5] and in [6] was inactive.
In the case of `CC(=O)NC1(c2cccc(F)c2)CCN(CC[C@@]2(c3ccc(Cl)c(Cl)c3)CN(c3ccccc3)C(=O)CO2)CC1`, the compound was called inactive in test [1], in test [7] and in [10]. In addition, the AC50 is 20.8 µM (active) in [3], 49.1 µM (active) in test [9] and 8.59 µM (active) in test [4].
For `C#C[C@]1(O)CC[C@H]2[C@@H]3CCC4=CC(=O)CC[C@@H]4[C@H]3CC[C@@]21C`, the call in test [1], in [2], in test [7], in test [8], in test [9] and in [4] was inactive. Besides, the compound was classed as inactive in test [10]. For the same compound, the AC50 in test [3] was 4.1 µM (active); in test [4] it was 26.6 µM (active).
Turning to `Oc1cccc(O)c1`, the result in test [2], in test [7], in test [9], in [4] and in test [6] was inactive.
Regarding `Nc1cccc2c(N)cccc12`, the outcome in [2], in [7], in test [9], in test [4], in test [10] and in test [5] was inactive.
Take `N#C[C@@H]1CC(F)(F)CN1C(=O)CNC1CC2CCC(C1)N2c1ncccn1` (stereo partly drawn): the outcome in test [2], in test [7], in [4], in [5] and in test [6] was inactive.
For `NC(=O)N(O)[C@@H]1C=C[C@H](Oc2cccc(Oc3ccc(F)cc3)c2)C1`, the outcome in test [2], in test [7] and in test [10] was inactive. For the same compound, the half-maximal activity concentration (AC50) in test [9] was 10.1 µM (active); in test [4] it was 7.33 µM (active).
On to `Oc1cc2ccccc2c2ccccc12`, for which the AC50 is 10.3 µM (active) in test [2] and 6.41 µM (active) in test [3]. Further, the outcome in test [7], in test [4] and in test [10] was inactive.
On to `CCCCCCCCCCCCCC[N+](C)(C)C`, for which the AC50 in [2] is 7.59 µM (active); in test [8], 48.5 µM (active); in test [9] it was 26.6 µM (active); in [10] it was 36.6 µM (active). Moreover, the call in [7], in test [8], in test [9], in [4], in [10] and in [5] was inactive. The compound was called inactive in [6].
In the case of `CC(C)(C)c1ccc(O)c(C(C)(C)C)c1`, the AC50 was 15.1 µM (active) in test [2] and 6.59 µM (active) in [4]. The call in test [7], in test [8], in test [9], in test [10], in test [5] and in [6] was inactive.
Take `CCC(C)(C)C1CCC(O)CC1` (stereo not drawn): the result in test [2], in test [7], in test [3], in test [9], in test [4] and in test [5] was inactive.
Consider `COCC(C)O` (stereo not drawn), for which the outcome in [2] was inactive.
For `CCc1nn(C2CCCCC2)c2cc(C3(C#N)CCC(C(=O)O)CC3)ccc12` (stereo not drawn), the result in test [1], in test [2], in test [7], in test [8] and in test [4] was inactive. Also, in test [9], the AC50 is 1.44 µM (active).
Consider `O=[N+]([O-])c1ccc(O)cc1`, for which the compound was called inactive in test [1], in test [2], in test [3] and in [9].
With `Cc1cc(CCN2CCN(c3nsc4ccccc34)CC2)cc2c1NC(=O)CC2(C)C`, the half-maximal activity concentration (AC50) in test [2] is 38.3 µM (active); in [3] it was 18.6 µM (active); in test [9], 3.26 µM (active); in [4], 0.742 µM (active). Moreover, the result in test [7] and in test [10] was inactive.

For the origin of these results see PubChem BioAssay (EPA / NIEHS).
